Compounds without any hit were thinned out: in the full panel of roughly 83,000, 20% have a hit.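 Values shown are percent growth following 48 h exposure of cells in 96-well plates to a single concentration of compound; below 10 was considered active.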 Activity calls are given as the source filed them.
These compounds were tested on HT29 colon (assay: NCI-60 one-dose screen, 48 h (100 = growth as untreated, 0 = no growth, -100 = all killed)). Conditions: 10 µM unless noted.
Experimental: Growth inhibition of the HT29 human tumor cell line is measured as a screen for anti-cancer activity. Cells are grown in 96 well plates and exposed to the test compound for 48 hours. Compounds are tested at a single concentration, which is 10^-5 M for most compounds. The reported endpoint is percent growth (GI% or GIPRCNT), where numbers from 0 - 100% represent growth inhibition, and numbers from -100% - 0 represent cell death. For example, a value of 40 represents 60% growth inhibition. A value of 0 means no net growth occurred over the course of the experiment. A value of -40 indicates 40% of cells at the beginning of the experiment died by the end of the experiment. A value of -100 means all cells are dead at the end of the experiment.
NCI-60 Human Tumor Cell Lines Screen was performed using the standard one-dose NCI protocol, which is described in more detail at https://dtp.cancer.gov/discovery_development/nci-60/default.htm.
Compounds with GIPRCNT values below 10 were considered active. Activity score was based on GIPRCNT using the following formula: […]
Score is 0 for GIPRCNT values of 100 or above, 50 for GIPRCNT values of 0, and 100 for GIPRCNT values of -100.

Row | SMILES | growth
1 | Cc1nc2ccccc2c(/C=C/c2ccc(F)cc2)c1C(=O)/C=C/c1ccccc1 | 3.31% (active)
2 | CC(O)CNC(Cc1ccccc1)c1ccc2c(c1)OCO2 (stereo not given) | 65.5% (inactive)
3 | Nc1cc(C(=O)O)cc(-n2c(O)c(C=C3N=c4ccccc4=N3)sc2=S)c1 | 108% (inactive)
4 | C=C1C(=O)O[C@H]2[C@H]1CC/C(COC(=O)C(=O)c1c[nH]c3ccc(Cl)cc13)=C\CC[C@@]1(C)O[C@@H]21 | -52.7% (active)
5 | c1ccc(Cn2cc3c(c2-c2ccccc2)CCc2cnoc2-3)cc1 | 30.1% (inactive)
6 | O=C(O)CCCCCCCCCCN1C(=O)/C(=C2/C(=O)N(CC(=O)O)c3ccc(Br)cc32)SC1=S | 100% (inactive)
7 | O=[N+]([O-])c1c(O)c(Cl)cc(Cl)c1Cl | 101% (inactive)
8 | COc1cc(/C=C/c2cn[nH]c2-c2ccc(C)cc2)cc(OC)c1OC | 6.79% (active)
9 | CC1=Nc2cnc(Nc3ccc(N4CCCCC4)cc3)nc2Nc2ccccc21 | 62.5% (inactive)
10 | COc1ccc(-c2cc(C(=O)N3N=C(c4ccc(N)cc4)CC3c3ccc(Cl)cc3)c3ccccc3n2)cc1 (stereo not given) | -11.7% (active)
11 | Cn1cc(-c2csc(-c3cn(C)c4ccccc34)n2)c2cnccc21 | 4.26% (active)
12 | Nc1ncccc1O | 26.6% (inactive)
13 | CCOC(=O)/C(=C(/C)NCC(C)C)c1cc(O)c(O)c2c(C)cc(=O)[nH]c12 | 111% (inactive)
14 | Cc1ccc(C2CC(c3cccc(Nc4ccncc4)c3)=Nc3c(N)nc(N)nc3N2)cc1 (stereo not given) | 21.7% (inactive)
15 | Cc1nc2sc(C(=O)Nc3ccccn3)c(N)c2cc1C(C)O (stereo not given) | 27.4% (inactive)
16 | CC(C)C1C2=C(NCCN1C(=O)c1ccncc1)C(C)(C)N(Cc1ccccc1)C2=O (stereo not given) | 92.8% (inactive)
17 | CC(C)Cc1nc(Nc2ccccc2)[nH]c(=O)c1C#N | 51.7% (inactive)
18 | ClC(Cl)c1nc(-c2ccccc2)n2nc(-c3ccccc3)cc2n1 | 1.24% (active)
19 | CSc1ccc(N2C(=N)C(=S)N(c3ccc(C)cc3)C2=O)cc1 | 107% (inactive)
20 | COc1ccc(N=C2NN=C(c3c[nH]c4ccccc34)CS2)cc1OC | 25.3% (inactive)

Row | SMILES | growth
21 | CC12OC(CC(O)C1O)n1c3ccccc3c3c4c(c5c6ccccc6n2c5c31)C(=O)N(CCN1CCCC1)C4=O (stereo not given) | 5.08% (active)
22 | O=C(Nc1ncc(Cc2ccccc2)s1)c1sc2ccccc2c1Cl | 12.3% (inactive)
23 | CCOC(=O)CNC1=C(Cl)C(=O)N(Cc2ccc(Cl)cc2)C1=O | 105% (inactive)
24 | N=C(N)c1ccc(OCCSCCOc2ccc(C(=N)N)cc2)cc1 | 85.4% (inactive)
25 | C[N+]1=C(/C=C/c2ccccc2Cl)C(C)(C)c2ccccc21 | 91.4% (inactive)
26 | O=C1CCC(C(=O)N/N=C/c2cc(F)ccc2F)N1 (stereo not given) | 106% (inactive)
27 | C=CC(=O)Nc1cccc(Oc2nccc(Nc3nnc(-c4ccc(Br)cc4)s3)n2)c1 | 116% (inactive)
28 | COc1nc(/C=C\Nc2ccc3c(c2)OCCOCCOCCOCCO3)nc(OC)n1 | 99.5% (inactive)
29 | CN1C(=O)/C(=C/c2ccc(C(=O)Nc3ncc(Cc4cccc(C(F)(F)F)c4)s3)cc2)SC1=S | 55.4% (inactive)
30 | CN(C)CCCn1c2c(c3cnccc3c1=O)C(=O)c1ccccc1-2 | -2.38% (active)
31 | CN(C)/C(N)=N/N=C(\c1ccccc1)c1ccccn1 | 110% (inactive)
32 | CCN(CC)CCOc1ccc(Nc2ncc3cc(-c4c(Cl)cccc4Cl)c(=O)n(CCOC)c3n2)cc1 | -22.6% (active)
33 | O=C1Nc2ccc(Cl)cc2/C1=C/c1ccc[nH]1 | 107% (inactive)
34 | N=C(N)c1ccc(-c2ccc(-c3ccccc3)o2)o1 | 4.83% (active)
35 | CCOC(=O)c1c(NC(=O)c2ccccc2)sc2c3c(ccc12)OCN(C)C3 | -20.3% (active)
36 | O=S(=O)(N=C1C(Cl)=C(Cl)C(=NS(=O)(=O)c2ccccc2)C(Cl)=C1Cl)c1ccccc1 | 14% (inactive)
37 | c1csc(-c2cn3nc(-c4c[nH]c5ccccc45)sc3n2)c1 | 6.1% (active)
38 | CS(=O)(=O)c1ccc(-c2nc3ccccc3n2CC(=O)N/N=C/c2ccccc2)cc1 | 88.5% (inactive)
39 | O=C(OCc1ccc2c(Cl)cc(Cl)c(O)c2n1)N1CCN(C(=O)c2cc3ccccc3[nH]2)CC1 | 59.3% (inactive)
40 | Cc1sc2nc(NCCN)[nH]c(=O)c2c1C | 95.1% (inactive)

From PubChem BioAssay (NCI)
